Measurements published in PubChem BioAssay (NCI).
Compounds without any hit were thinned out: in the full panel of roughly 83,000, 20% have a hit.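 How to read the values: 0–100, growth inhibition (40 = 60% inhibited); 0, no net growth; -100 to 0, cell death (-40 = 40% of starting cells died; -100 = all dead).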 The source made the active and inactive calls.

What follows are molecules tested on NCI-H322M lung (assay: NCI-60 one-dose screen, 48 h (100 = growth as untreated, 0 = no growth, -100 = all killed)). Conditions: 10 µM unless noted.
Protocol: Growth inhibition of the NCI-H322M human Non-Small Cell Lung tumor cell line is measured as a screen for anti-cancer activity. Cells are grown in 96 well plates and exposed to the test compound for 48 hours. Compounds are tested at a single concentration, which is 10^-5 M for most compounds. The reported endpoint is percent growth (GI% or GIPRCNT), where numbers from 0 - 100% represent growth inhibition, and numbers from -100% - 0 represent cell death. For example, a value of 40 represents 60% growth inhibition. A value of 0 means no net growth occurred over the course of the experiment. A value of -40 indicates 40% of cells at the beginning of the experiment died by the end of the experiment. A value of -100 means all cells are dead at the end of the experiment.
NCI-60 Human Tumor Cell Lines Screen was performed using the standard one-dose NCI protocol, which is described in more detail at https://dtp.cancer.gov/discovery_development/nci-60/default.htm.
Compounds with GIPRCNT values below 10 were considered active. Activity score was based on GIPRCNT using the following formula: […]
Score is 0 for GIPRCNT values of 100 or above, 50 for GIPRCNT values of 0, and 100 for GIPRCNT values of -100.

Compound | growth
COc1ccc(-c2ccc(NC(=O)Nc3cccc(C(F)(F)F)c3)c(C)n2)cc1 | 64.4% (inactive)
N#Cc1c(N)nc2c(c1N)C(c1ccc(Cl)cc1)C1=C(CCCC1=O)N2c1sc2c(c1C#N)CCCC2 (stereo not given) | 83.5% (inactive)
OCCOCC(F)(F)F | 97.8% (inactive)
CCNc1ncnc2n[nH]nc12 | 101% (inactive)
Cc1c(NC(=O)c2sc3nc4c(cc3c2N)CN(Cc2ccccc2)CC4)cccc1C(F)(F)F | 73.1% (inactive)
O=C(Cn1c2ccccc2c2ccncc21)N/N=C/c1cc(O)c(O)c(O)c1 | 108% (inactive)
S=c1[nH]nc(Cn2c3ccccc3c3ccncc32)o1 | 106% (inactive)
CCc1c(C)c2cc3c(c(C)c2oc1=O)OCC(=O)N3 | 60.7% (inactive)
COc1ccc(-c2nnc(SCC(=O)Nc3ccc(C(=O)/C=C/c4ccc(OC)c(OC)c4)cc3)o2)cc1 | 94.6% (inactive)
CCCCCCCCN(CCCCCCCC)CC(O)c1cc(-c2ccccc2)nc2ccc(OC)cc12 (stereo not given) | 106% (inactive)
CCOc1ccccc1C(=O)N1CCN(c2cc(Cl)cc(Cl)c2)CC1 | 35% (inactive)
Cc1ccc[n+](CC(=O)c2cccc3ccccc23)c1 | 97% (inactive)
CCC1S/C(=N\N=C(/C)c2ccco2)N(c2ccccc2)C1=O (stereo not given) | 66.8% (inactive)
C=C(C)[C@@H]1C/C=C(\COC(=O)[C@H](OC(C)=O)C(NC(=O)c2ccccc2)c2ccccc2)CC[C@H]2O[C@]2(C)CC/C=C(\C)CC1 (stereo not given in full) | 71.6% [5 µM] (inactive)
COc1ccc2c(c1)nnn1c3ncccc3c(N=O)c21 | 31% (inactive)
O=C(Nc1cccc(-n2ccc3c(NC(=O)c4ccccc4)ncnc32)c1)Nc1ccc(Cl)c(C(F)(F)F)c1 | 60.2% (inactive)
Nc1ncnc2c1ccn2-c1cccc(NC(=O)c2cccc(C(F)(F)F)c2)c1 | 55.8% (inactive)
C[C@H]1C=C(C[C@@H](O)CCCCCCCCCC[C@@H](O)[C@H]2CCC(=O)O2)C(=O)O1 | 94.2% (inactive)
O=C(N/N=C1\SCC(=O)N1c1ccccc1)c1cc(-c2cc3ccccc3o2)nn1-c1ccccc1 | 102% (inactive)
CCC1S/C(=N\N=C(/C)c2cccs2)N(c2ccccc2)C1=O (stereo not given) | 109% (inactive)

Compound | growth
CCOC(=O)C1CN(Cc2ccccc2)C(=O)C1=O (stereo not given) | 94.9% (inactive)
CCOc1ccc(-n2c(-c3cc(OC)c(OC)c(OC)c3)nnc2-c2ccc(OC)cc2N)cc1 | 81.3% (inactive)
O=C(NCCNc1nccc(-c2c(-c3cccc(O)c3)nc3sccn23)n1)c1cccc(C(F)(F)F)c1 | 103% (inactive)
O=C(COc1ccc(Cl)cc1Cl)N1N=C(c2ccc(Cl)cc2Cl)CC1(O)c1cc(F)c(Cl)cc1Cl (stereo not given) | 110% (inactive)
O=C(O)c1ccc2nc(-c3ccc(OCCCCCOc4ccc(-c5nc6ccc(C(=O)O)cc6[nH]5)cc4)cc3)[nH]c2c1 | 91.5% (inactive)
NS(=O)(=O)c1ccc(Nc2nc(O)c(/C=C3\C=Nc4ccccc43)s2)cc1 | 90.7% (inactive)
OC[C@@H](O)C(O[C@@H]1O[C@H](CO)[C@H](O)[C@H](O)[C@H]1O)[C@H](O)[C@@H](O)CO (stereo not given in full) | 96% (inactive)
Cl[C@@H]1CCO[C@H](c2cc3ccccc3c3ccccc23)C1 | 94.6% (inactive)
CC(CCC(=O)O)[C@H]1CCC2C3C(=O)C[C@@H]4CC(=O)CC[C@]4(C)C3CC(=O)[C@@]21C (stereo not given in full) | 111% (inactive)
S=C=NP1(N=C=S)=NP(N=C=S)(N=C=S)=NP(N=C=S)(N=C=S)=NP(N=C=S)(N=C=S)=N1 (stereo not given) | 80.9% (inactive)
CCCc1nn2c(CCC(=O)c3nc4ccc([N+](=O)[O-])cc4[nH]3)nnc2s1 | 97.9% (inactive)
CCc1cccc(C)c1NC(=O)c1sc2nc3c(cc2c1N)CCCCC3 | 41.4% (inactive)
COc1ccc(C2CC(c3cc(Cl)c(C)cc3OC)=NN2c2ccc(S(N)(=O)=O)cc2)cc1OC (stereo not given) | 104% (inactive)
CCc1cccc(-c2ccccc2)c1 | 107% (inactive)
COC(=O)Nc1nc2ccc(Sc3ccccc3)cc2[nH]1 | 55.4% (inactive)
Cc1cccc[n+]1CCC[n+]1ccccc1C | 109% (inactive)
CCCN1C(=O)CSC1=Nc1ccc2cc3ccc(N=C4SCC(=O)N4CCC)cc3nc2c1 | 86.4% (inactive)
C=C1c2c(Cl)ccc(O)c2C(O)=C2C(=O)[C@]3(O)C(O)=C(C(N)=O)C(=O)[C@@H](N(C)C)[C@@H]3[C@@H](O)[C@H]12 | -2.1% (active)
O=S(c1ccccc1)c1ccc2nnnn2n1 (stereo not given) | 98.7% (inactive)
Cc1nccc2c3ccc(OCc4cn(Cc5ccc(Br)cc5)nn4)cc3n(CCCc3ccccc3)c12 | 85.9% (inactive)
